Assay results reported in PubChem BioAssay (NCI).
Compounds without any hit were thinned out: in the full panel of roughly 83,000, 20% have a hit.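 Values shown are percent growth following 48 h exposure of cells in 96-well plates to a single concentration of compound; below 10 was considered active.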 The source made the active and inactive calls.

tested on: NCI-H522 lung; assay: NCI-60 one-dose screen, 48 h (100 = growth as untreated, 0 = no growth, -100 = all killed); conditions: 10 µM unless noted
Description: Growth inhibition of the NCI-H522 human Non-Small Cell Lung tumor cell line is measured as a screen for anti-cancer activity. Cells are grown in 96 well plates and exposed to the test compound for 48 hours. Compounds are tested at a single concentration, which is 10^-5 M for most compounds. The reported endpoint is percent growth (GI% or GIPRCNT), where numbers from 0 - 100% represent growth inhibition, and numbers from -100% - 0 represent cell death. For example, a value of 40 represents 60% growth inhibition. A value of 0 means no net growth occurred over the course of the experiment. A value of -40 indicates 40% of cells at the beginning of the experiment died by the end of the experiment. A value of -100 means all cells are dead at the end of the experiment.
NCI-60 Human Tumor Cell Lines Screen was performed using the standard one-dose NCI protocol, which is described in more detail at https://dtp.cancer.gov/discovery_development/nci-60/default.htm.
Compounds with GIPRCNT values below 10 were considered active. Activity score was based on GIPRCNT using the following formula: […]
Score is 0 for GIPRCNT values of 100 or above, 50 for GIPRCNT values of 0, and 100 for GIPRCNT values of -100.

| Structure (SMILES) | growth |
| --- | --- |
| CCCCCCCCCCCCCC1=NC(C)(C)CN1C(C)C | -61.7% (active) |
| CCCCCCCCCCCCC1CCC(=O)O1 (stereo not given) | 86.9% (inactive) |
| CCOC(=O)Cn1c(-c2nonc2NC(=O)c2ccccc2F)nc2ccccc21 | 47.6% (inactive) |
| c1ccc2c(N=NSc3ncnc4nc[nH]c34)c3ccccc3nc2c1 | -74.9% (active) |
| CC(C)(C)[Si](C)(C)OC1[C@@H](O[Si](C)(C)C(C)(C)C)[C@@H](CNC(=O)NC(=O)NC(=O)CCl)O[C@H]1n1cnc2c(NC(=O)Nc3ccccc3)ncnc21 (stereo not given in full) | -78.6% (active) |
| CCN(CC)CC(=O)Nc1c(C)ccc(N)c1C | 74.4% (inactive) |
| Cn1c(-c2ccccc2)cc(=O)n1-c1ccccc1 | 107% (inactive) |
| NS(=O)(=O)c1ccc(CCn2c(SCC(=O)N/N=C/c3ccccc3O)nc3ccccc3c2=O)cc1 | 8.06% (active) |
| Nc1c(N)c2ccccc2c2ccccc12 | 111% (inactive) |
| CCN(CC)c1cc(C)c(Cc2c(OC)ccc3ccccc23)cc1C | 74.7% (inactive) |
| N/C(=N\OC(=O)c1ccccc1)C(C(=O)NOC(=O)c1ccccc1)C1CCCCC1 (stereo not given) | -46.9% (active) |
| O=C(Nc1cccc(Cl)c1)Nc1ccccc1Cl | 42.6% (inactive) |
| COc1cc(/C=C2\CN(C(=O)OC(C)(C)C)C/C(=C\c3ccc(O)c(OC)c3)C2=O)ccc1O | 64.5% (inactive) |
| COc1ccc(C(=O)N2N=C(c3ccc(F)cc3)CC2c2cn(-c3ccccc3)nc2-c2ccccc2)cc1 (stereo not given) | 52.4% (inactive) |
| CCCCCCCOc1cccc(/C=C2\N=C3SCCCN3C2=O)c1 | 62.3% (inactive) |
| COc1cccc(-c2cc(-c3cccs3)c(C#N)c(=O)[nH]2)c1 | 98.8% (inactive) |
| O=C(Nc1cccc(N=Cc2c(O)ccc3ccccc23)c1)c1ccccc1 | 76.8% (inactive) |
| CC(C)(C)c1ccc(OC(=O)Nc2ccccc2)cc1 | 100% (inactive) |
| CC(C)(C)OC(=O)N1CCCN(CCNc2nccc(-c3c(-c4cccc(O)c4)nc4sccn34)n2)S1(=O)=O | 92.4% (inactive) |
| CCN(CC)c1ccc(/C=N/NC(=O)c2ccc(S(C)(=O)=O)cc2)c(O)c1 | 9.91% (active) |

| Structure (SMILES) | growth |
| --- | --- |
| C=CCCCCOc1cccc(/C=C2\N=C3SCCCN3C2=O)c1 | 83.3% (inactive) |
| CC(=O)N1N=C(C2C(=O)N(C)C(=O)N(C)C2=O)CC1c1ccccc1C(=O)O (stereo not given) | 83.3% (inactive) |
| C(=Nc1ccc(-c2ccc(N=Cc3ccccc3)cc2)cc1)c1ccccc1 | 70% (inactive) |
| Cc1[nH]c2ccccc2c1C1=CC(=O)C=CC1=O | -24.4% (active) |
| CCCCOc1nc2ccc(C)cc2cc1/C=C/C(=O)/C=C(O)/C=C/c1cc2cc(C)ccc2nc1OCCCC | 85% (inactive) |
| O=c1nc(-c2ccccc2)c2cc(-c3ccc(N4CCOCC4)cc3)ccc2[nH]1 | 68.3% (inactive) |
| COc1cccc(NC(=O)OC(C)C)c1 | 90.9% (inactive) |
| CC1=C(/C=C/C(C)=C/C=C(C(=O)O)\C(C)=C\C(=O)O)C(C)(C)CCC1 | 77.9% (inactive) |
| CCOC(OCC)c1cnc2nc(NC(C)=O)[nH]c(=O)c2n1 | 98.8% (inactive) |
| c1cc2c(cc1-c1cnc3nonc3n1)OCO2 | 55.9% (inactive) |
| O=c1c2cc(Br)cc(Br)c2nc(-c2ccc(Cl)cc2)n1/N=C\c1ccccc1F | 51.3% (inactive) |
| CC(C)(CCc1ccccn1)C(=O)CCCc1ccccn1 | 108% (inactive) |
| COc1ccc(C(=O)OC2C(OC3C(O)COC(O[C@H]4C[C@H]5[C@@H]6CC=C7C[C@@H](O)CC[C@]7(C)[C@H]6CC[C@]5(C)[C@H]4[C@H](C)C(=O)CCC(C)C)C3OC(C)=O)OCC(O)C2O)cc1 (stereo not given in full) | -65.7% (active) |
| c1ccc2oc(-c3cnc4nonc4n3)cc2c1 | 78.3% (inactive) |
| Cc1cccc(N=NC(=S)NNc2cccc(C)c2)c1 | 95.4% (inactive) |
| COc1cc(C2CC(=O)Nc3c2cnn3C)cc(OC)c1OC (stereo not given) | 101% (inactive) |
| COc1ccc2nc3cc(Cl)ccc3c(NC(=O)CSc3ccc(Cl)cc3)c2c1 | -96.5% (active) |
| COc1ccccc1CNCCCN1C(=O)c2ccc3c4c(ccc(c24)C1=O)C(=O)N(CCCOCCCCOCCCN)C3=O | -77.4% (active) |
| Cc1ccc(C)c(NC(=O)c2sc3c(=O)[nH]cnc3c2C)c1 | 64.9% (inactive) |
| CCCCCCCCN(CCCCCCCC)C(=O)CCl | -50.5% (active) |
